Bioassay records as filed in PubChem.
Shown are actives, neighbours in structure and some others; about 4.8% of the full set was active somewhere.
AI-2 QS modul – Vibrio harveyi AI-2 quorum sensing modulators, primary screen, JMH597 strain, luminescence/OD600 ratio. hit rate 0.4% among 300,000. activity change, % at 7.5 µM. Vibrio harveyi JMH597 AI-2 luminescence/OD600 ratio, 9 h; hits give low values; strain lacks LuxN and CqsS sensors; 0 = neutral-control median; in the data active = activity change below about -75%, passing the limit was not always enough; inconclusive = no clear call, values can overlap the other calls;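 note: luminescence divided by OD600 gain over 9 h not by final OD600 alone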
SUMO Mot1 rescue – yeast Mot1-301 growth rescue at high temperature, primary screen, SUMOylation pathway inhibitor project, S. cerevisiae, ATP luminescence, 38.5C; hit rate 1% among 320,000; growth rescue, % at 18.8 µM; S. cerevisiae Mot1-301 growth rescue; percent above DMSO median, 100 means doubled;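 active = every valid replicate shows activation above 250% relative to neutral control wells; inactive = the rest, any valid replicate at or below 250%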
ALR H2O2 inh – inhibitors of human ALR sulfhydryl oxidase, primary screen, biochemical, H2O2 detection, HRP-luminol luminescence, single point; FAD-linked sulfhydryl oxidase ALR (Homo sapiens), P55789; purified ALR, DTT oxidation; inhibition, % (test concentration not listed); hit rate 3.8% among 290,000; AID 485317, 2010;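 active = mean replicate inhibition above about 79%, with every replicate also reaching it, limit read from the data; inconclusive = only one of the two criteria met; inactive = mean below limit and not every replicate reaching it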
Target sequence (P55789 whole entry, looked up): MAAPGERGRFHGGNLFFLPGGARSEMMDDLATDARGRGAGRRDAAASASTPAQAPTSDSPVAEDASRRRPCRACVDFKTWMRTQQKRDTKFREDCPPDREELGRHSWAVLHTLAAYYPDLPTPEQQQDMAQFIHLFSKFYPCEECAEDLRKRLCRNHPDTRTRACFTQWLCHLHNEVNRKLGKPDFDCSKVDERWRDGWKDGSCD
HIF activator – HIF pathway transcriptional activators, primary screen, cell-based, U2OS HRE-luciferase, luminescence | hit rate 0.32% among 300,000 | activation, % at 7.5 µM (by protocol) | U2OS HRE-luciferase reporter; normalized: DMSO 0%, desferrioxamine 100% | AID 1910, 2009;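 active = mean activation of at least 10% of the iron chelator positive control signal, with at least half of replicates also reaching 10%; inconclusive = mean and replicate majority disagree about reaching 10%; inactive = mean and most replicates under 10%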
Hits are given with their value; n = inactive; u = inconclusive; x = not tested or not shown.

SMILES	AI-2 QS modul	SUMO Mot1 rescue	ALR H2O2 inh	HIF activator
COCCN(C(=O)C1CC(=O)N(Cc2ccccc2)C1)c1nc(-c2ccc([N+](=O)[O-])cc2)cs1 (stereo unspecified)	x	n	n	x
CCOC(=O)N1CCC(N2C(=O)c3ccccc3C2Nc2ccc(C)cc2)CC1 (stereo unspecified)	n	n	99	n
O=C(CC1C(=O)NCCN1Cc1ccc(F)cc1)NCCN1CCCc2ccccc21 (stereo unspecified)	n	n	98.9	n
COc1ccc(N2CCN(C(=O)c3ccncc3)CC2)cc1	n	n	n	n
C=CCN1C=CC=C/C1=C1\SC(=S)N(C)C1=O	n	n	99	n
CC1Oc2cc3oc4c(O)c(O)ccc4c(=O)c3c(O)c2C1(C)C (stereo unspecified)	n	n	98	n
O=C(CSc1ncn[nH]1)c1cc2ccccc2o1	n	n	n	n
CCc1ccc(NC(=O)CSc2ccc(-c3ccco3)nn2)cc1	n	n	98	n
CCCCn1c(N)c(N(CC(C)C)C(=O)c2cc(-c3ccc(OC)c(OC)c3)nc3ccccc23)c(=O)[nH]c1=O	n	n	x	n
CC(C)c1ccc(/C=C/C(=O)CCC(=O)O)cc1	n	n	98	n
Cc1ccc(-c2nc(NCCN(C)C)c3ccccc3n2)cc1	n	n	n	n
CCOC(=O)N1CCN(S(=O)(=O)c2ccc(OCC(=O)OC)c(Cl)c2)CC1	n	286.7	n	n
O=C(/C=C/c1cccs1)NC(=S)NNC(=O)c1ccccc1O	n	n	n	n
Cc1ccccc1Nc1c(-c2ccccn2)nc2ccccn12	n	n	99	13
Cc1nc2ccc(S(=O)(=O)NCC(=O)N(C)Cc3ccccc3)cc2s1	n	n	99	n
CCC(=O)Oc1ccc(C(=O)Nc2ccccc2C(=O)NCC(C)C)cc1	n	n	n	n
Oc1ccc(N2CCN(c3ncnc4sc5c(c34)CCC5)CC2)cc1	n	n	98.5	n
Cn1c(-c2ccc3c(c2)OCO3)cnc1NCc1ccccc1	n	n	x	n
COc1ccc(S(N)(=O)=O)cc1C(=O)NC1CCCc2ccccc21 (stereo unspecified)	x	n	n	n
CC(=O)Oc1cc2oc(=O)cc(C)c2cc1Cl	n	n	96.9	n
Cc1ccc(C(C)C)c(OCC(=O)c2c(O)c3ccccc3oc2=O)c1	n	n	94	n
CCCN1CCc2c(sc(NC(=O)Cc3ccc(F)cc3)c2C(N)=O)C1	n	n	n	n
CN(C)c1ccc(/C=C(/C(=O)c2ccc(Cl)cc2Cl)n2cncn2)cc1	n	308	x	n
O=C(O)Cn1c(SCc2cccc3ccccc23)nc2ccccc21	n	n	98	n
O=C(CN(Cc1ccccc1Cl)C(=O)c1csnn1)NCc1ccc2c(c1)OCO2	n	n	n	n
SMILES	AI-2 QS modul	SUMO Mot1 rescue	ALR H2O2 inh	HIF activator
Cc1ccc(-c2sc(C)nc2CC(=O)O)cc1	n	n	n	n
O=c1cc(CSc2nc3ccccc3[nH]2)c2ccccc2[nH]1	n	n	91	n
CCOC(=O)C(O)(NC(=O)c1cccnc1)C(F)(F)F (stereo unspecified)	n	n	n	x
Cc1ccc(C(=O)Nc2ccc(SC(F)F)cc2)s1	n	n	n	n
CCN(CC)c1ccc(C2C3CCCCC3(O)CCN2CC(=O)N2CCCCC2)cc1 (stereo unspecified)	n	n	99	n
CCOC(=O)c1ccc(NC(=O)CSc2nc3sc(C(=O)O)c(C)c3c(=O)[nH]2)cc1	n	n	98.4	n
O=C(c1ccc(Br)o1)N1CCN=C1SCc1cccc(F)c1	n	n	n	x
O=c1c2cc3c(nc2[nH]c(=S)n1-c1ccccc1)CCCC3	n	n	x	n
Oc1ccccc1Nc1nc(NCC2CCCO2)c2ccccc2n1 (stereo unspecified)	n	n	99	n
Cc1cccc2nc(-c3cccnc3)c(Nc3ccccc3)n12	n	n	97	x
O=C(/C=C/c1cc(Br)ccc1O)c1ccco1	n	n	96.9	n
O=C(Nc1ccccc1N1CCN(C(=O)c2ccccc2)CC1)c1cc2ccccc2o1	x	264	n	x
Cc1cc(C)nc(Nc2ccc(O)cc2)n1	n	n	99.7	n
N#C/C(=C\c1ccc(-c2ccccc2)o1)C(=O)Nn1cnnc1	n	n	97.6	n
Cc1csc(NC(=O)CSc2nncn2C)n1	n	n	n	n
Cc1ccc(S(=O)(=O)NC(=O)c2cc(C)n(-c3ccc(N(C)C)cc3)c2C)cc1	n	n	94.9	n
O=C(NN(C(=O)c1ccccc1)c1ccccc1)c1ccccc1	n	n	n	n
Cc1sc(NC(=O)CSc2ncn(-c3ccccc3)n2)nc1-c1ccccc1	n	n	n	n
CCCCNC(=O)Cn1c(=O)oc2cc(S(=O)(=O)N3CC(C)CC(C)C3)ccc21 (stereo unspecified)	n	n	n	n
CCOC(=O)CNC(=O)c1cccs1	n	n	x	n
C=CCn1c(NCc2cc(C)ccc2O)nc2ccccc21	n	n	98	n
O=C(c1cccc(F)c1)N1CCN=C1SCc1cccnc1	n	n	100	x
Cc1nn(CCc2n[nH]c(=S)n2-c2ccc(F)c(Cl)c2)c(C)c1[N+](=O)[O-]	n	n	92	n
CC(C)NC(=S)N/N=C/c1ccc(N2CCOCC2)cc1	n	n	99	n
Cc1cc(C)nc(OC(=O)c2ccc(Cl)cc2Cl)n1	n	n	98	n
SMILES	AI-2 QS modul	SUMO Mot1 rescue	ALR H2O2 inh	HIF activator
O=C(CN1C2=NCCN2c2ccccc21)C12CC3CC(CC(C3)C1)C2	n	n	98	n
CN(CC(=O)Nc1ccccc1C(=O)NC1CC1)Cc1ccc(N(C)C)cc1	x	n	n	x
COc1cc(/C=N/NC(=S)NC2CC3CC2C2C=CCC32)ccc1O (stereo unspecified)	n	n	n	n
O=C(c1ccc2c(c1)OCO2)N1CCN=C1SCc1ccccc1	n	n	93	x
Cc1cc(C)cc(NC(=O)c2cccc(NC(=O)c3ccco3)c2)c1	n	n	n	53.4
O=C(NCc1ccccc1)C(c1ccc(Cl)cc1)N(C(=O)c1csnn1)C1CC1 (stereo unspecified)	n	n	n	n
O=C(/C=C/c1cccs1)N1CCCCC1	n	n	n	n
CCC(C)c1ccccc1NC(=O)C(C)OC(=O)c1ccco1 (stereo unspecified)	n	n	n	n
O=C(Cn1nc(C(=O)O)c2ccccc2c1=O)Nc1ccc(Cl)c(S(=O)(=O)N2CCOCC2)c1	x	n	n	x
Cc1cccc(CSC2=NCCN2C(=O)c2ccco2)c1	n	n	96	x
COc1cc(C(=O)OCCN2CCOCC2)cc(OC)c1OC	n	n	n	n
O=C(CNC(=O)c1cccc(F)c1)N/N=C/c1ccc([N+](=O)[O-])s1	-148	n	n	n
COCCCN1C(=O)C(=O)/C(=C(/O)c2ccc3c(c2)OCCO3)C1c1ccc(C(=O)OC)cc1 (stereo unspecified)	n	n	84.6	n
O=C(Nc1cccc(-c2nc3ccccc3s2)c1)c1cc(-n2cnnc2)ccc1Cl	n	n	n	x
COCCCn1c(=O)/c(=C\c2cccc(OC)c2OC)s/c1=C(/C#N)C(=O)Nc1ccc(C(=O)O)cc1	n	x	98	n
